Experimental data from ChEMBL document CHEMBL4513147, “CO-ADD screening of Armstrong State University (GA, USA) compounds”.
Results with a measured potency or affinity are listed apart.

Experiments:
[1] = tested on: Staphylococcus aureus; conditions: Concentration 32 ug.mL-1; ASSAY_TEST Inhibition of Bacterial Growth; detection method Absorption (OD600); MEDIA CAMHB; plate type 384well; NBS; CORNING #3640; time 18 hr
[2] = tested on: Escherichia coli; conditions: Concentration 32 ug.mL-1; ASSAY_TEST Inhibition of Bacterial Growth; detection method Absorption (OD600); MEDIA CAMHB; plate type 384well; NBS; CORNING #3640; time 18 hr

Compound | Inhibition [1] [%] | Inhibition [2] [%]
COc1ccc2c(c1)CCC(=Cc1cccnc1)C2=O | 11.8 | 5.55
COc1ccc2c(c1)CCC(=Cc1ccoc1)C2=O | 24.71 | 8.45
CC(C)(C)OC(=O)N1CC(=Cc2ccco2)C(=O)/C(=C/c2ccco2)C1 | 17.59 | 1.8
COc1ccc2c(c1)CCC(=Cc1cccnc1Cl)C2=O | 1.26 | -0.89
COc1cc2c(cc1OC)C(=O)C(=Cc1ccco1)CC2 | 23.29 | 6.96
COc1ccc2c(c1)C(=O)C(=Cc1cnccc1OC)CC2 | 16.33 | 1.39
COc1ccc(/C=C/C(=O)c2ccc(OCc3ccc(Br)cc3)cc2)cc1OC | -11.78 | -9.61
COc1ccc2c(c1)CCC(=Cc1cnccc1OC)C2=O | 0.49 | -6.17
CC(C)(C)OC(=O)N1CC(=Cc2ccoc2)C(=O)/C(=C/c2ccoc2)C1 | 3.94 | -5.28
COc1ccc2c(c1)C(=O)C(=Cc1cccnc1Br)CC2 | 5.72 | 0.26
COc1ccc2c(c1)C(=O)C(=Cc1ccoc1)CC2 | 24.21 | 0.87
COc1ccc2c(c1)C(=O)C(=Cc1cccnc1Cl)CC2.Cl | 20.04 | 2.21
COc1ccc2c(c1)CCC(=Cc1ccccn1)C2=O | 14.37 | 1.84
COc1ccc2c(c1)CCC(=Cc1ccc(OC)nc1)C2=O | -4.04 | 1.52
COc1ccc2c(c1)CCC(=Cc1cccnc1Br)C2=O | 11.61 | -5.29
COc1cccc2c1CCC(=Cc1ccco1)C2=O | 13.6 | 5.5

Compound | Inhibition [1] [%] | Inhibition [2] [%]
COc1ccc2c(c1)C(=O)C(=Cc1ccccn1)CC2 | 11.08 | 3.58
COc1ccc2c(c1)CCC(=Cc1cncc(Br)c1)C2=O | 0.4 | -0.04
COc1ccc2c(c1)CCC(=Cc1ccncc1)C2=O | 16.04 | 3.11
COc1ccc2c(c1)C(=O)C(=Cc1cncc(Br)c1)CC2 | 75.2 | 2
COc1ccc2c(c1)CCC(=Cc1ccco1)C2=O | 19.21 | 7.9
COc1cccc2c1CCC(=Cc1ccoc1)C2=O | 21.03 | -0.51
Cc1ccc(C=C2CN(C(=O)OC(C)(C)C)C/C(=C\c3ccc(C)cc3C)C2=O)c(C)c1 | 9.56 | -6.82
COc1ccc2c(c1)C(=O)C(=Cc1cccnc1OC)CC2 | 16.7 | 4.57
COc1ccc2c(c1)C(=O)C(=Cc1cccnc1Cl)CC2 | 6.88 | -2.48
COc1cc2c(cc1OC)C(=O)C(=Cc1ccoc1)CC2 | 22.02 | 2.08
COc1ccc2c(c1)C(=O)C(=Cc1cccnc1)CC2 | 17.94 | 4.25
COc1ccc2c(c1)C(=O)C(=Cc1ccco1)CC2 | 20.52 | 4.79
COc1cccc2c1CCC(=Cc1cccc(C=C3CCc4c(OC)cccc4C3=O)c1)C2=O | -26.12 | -22.27
COc1ccc2c(c1)C(=O)C(=Cc1cccc(C=C3CCc4ccc(OC)cc4C3=O)c1)CC2 | 5.74 | 2.05
COc1ccc2c(c1)C(O)C(=Cc1cccnc1Cl)CC2 (configuration not stated) | 5.45 | 4.12
